Here are results for eight compounds from PubChem BioAssay (NCI).

Compounds without any hit were thinned out: in the full panel of roughly 79,000, 15% have a hit. A number with no mark means an inactive call. Activity calls are given as the source filed them. Rule as the data show it: active = growth inhibition above about 70%; inactive = the rest.

A short description of the test: NCI Yeast Anticancer Drug Screen. Data for the rad50EPP+ strain (AID 151).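 Also: 0% = growth of vehicle-treated control cultures.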 The settings on record: S. cerevisiae rad50 mutant strain, active compounds read high. Here is the method:
Growth inhibition of yeast strains with defined genetic alterations is measured as a screen for potential anti-cancer activity. Selected strains with alterations in DNA damage repair or cell cycle control were exposed to compounds and growth inhibition was measured relative to vehicle treated controls. The strain used in this assay is rad50EPP+

As for `C=CC(C)(O)CCC1C(=C)C(O)CC2C(C)(C)CCCC12C` (stereo not given), the growth inhibition runs as follows: (at 1.2 µM) 4%; (at 3.7 µM) -6%; (at 11.0 µM) 12%; (at 33.0 µM) 0%; (at 100.0 µM) -40%.
On the same counts, the results for `CC(C)OC(=O)Oc1ccccc1OC(=O)OC(C)C` are -1%, 2%, 2%, -1% and 2%.
For the compound `c1ccc2c(c1)sc1cc3ccncc3cc12`, the growth inhibition (at 1.2 µM) was 7%; the growth inhibition (at 3.7 µM) was 21%; the growth inhibition (at 11.0 µM) is 63%; the growth inhibition (at 33.0 µM) is 94% (active); the growth inhibition (at 100.0 µM) was 99% (active).
On the same counts, the results for `S=C(Nc1ccc(Cl)cc1)SC1CCCCC1` are 7%, 22%, 61%, 98% (active) and 98% (active).
In the case of `Cc1nc(-c2ccccc2)c(-c2ccccc2)s1`, the growth inhibition is -24% (at 1.2 µM); 4% (at 3.7 µM); 29% (at 11.0 µM); 50% (at 33.0 µM); 65% (at 100.0 µM).
The matching figures for `CC(=O)SCCC[Si](C)(C)CCCSC(C)=O`: -3%, 2%, 12%, 11% and 20%.
On to `c1ccc2c(c1)c1ncccc1c1nccnc21`, for which the growth inhibition is 15% (at 1.2 µM); 33% (at 3.7 µM); 43% (at 11.0 µM); 69% (at 33.0 µM); 63% (at 100.0 µM).
The matching figures for `CC/C(=C(\c1ccccc1)c1ccc(OCCN(C)C)cc1)c1ccccc1`: 12%, 2%, 1%, 97% (active) and 97% (active).
